# Source: PubChem (National Center for Advancing Translational Sciences (NCATS))
# KDM5B inhibitor – blocks human KDM5B histone demethylase activity; Q9UGL1; KDM5B demethylase, FDH-coupled NADH fluorescence (FDH is formaldehyde dehydrogenase); Potency, µM (series often up to 57.7 µM), hits mostly inhibitors; 220,000 compounds, 2.6% hits; active = well fitted inhibition curve with a large enough effect; also: 0% is about no effect; nearly all actives have a fitted effect of over 70% in size
#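 Compound dilutions met 200 nM (final) KDM5BΔAP for 10 min at room temperature before substrate addition. The substrate mix held 12.5 µM H3K4me3 with cofactors 25 µM α-ketoglutarate and 50 µM Fe²⁺. NADH signal gain over 30 min defined activity.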
# Starred values were filed as active, the others as inactive; i = inactive. Many of the other results were omitted from the sample, so hits are more common in it than they were. Potency is read from the fitted curve at half-maximal effect.
SMILES,KDM5B inhibitor
C=C(C)Cn1c(SCCc2ccccc2)nc2c1c(=O)n(C)c(=O)n2C,i
Cc1cccc(OCCSC(C)C(=O)NC(C)(C)C)c1 (stereo not given),i
Cc1nc2ncccn2c1C(=O)N1CCC(c2nccn2CC(N)=O)CC1,28.2µM*
CCCc1nc2ccccc2c(C(=O)OCC(=O)NCC(C)C)c1CC,i
COCc1nnc2n1CCC(NC(=O)c1cc(C3CC3)[nH]n1)CC2 (stereo not given),i
Cc1nn2c(c1-c1cccnc1N1CCOCC1)N(C(=O)c1ccc(Oc3ccccc3)cc1)CCC2,i
CCCOc1cc(C)c(C)cc1S(=O)(=O)N1CCCCC1,i
COc1ccc(NC(=O)c2cc(NC(=O)C(C)C)cc3nc(C)ccc23)cc1,i
COCCN1CCCCCC(O)c2cc(C(=O)N(C)Cc3ccc(N4CCCCC4)cc3)ccc21 (stereo not given),7.94µM*
Cc1[nH]c2ccc(C(=O)NCCN3CCN(C)CC3)cc2c1C,i
COc1cc(CN2CCN(c3ncnc(C)c3C)CC2CCO)cc(OC)c1 (stereo not given),i
Cc1[nH]c2ccc(C(=O)N(Cc3ccccc3F)C3CC3)cc2c1C,i
N#Cc1ccc(Oc2ccc(-c3ccc(Oc4ccc(C#N)cc4)cc3)cc2)cc1,i
CC(=O)Nc1cccc(-c2nc(-c3c(C)noc3C)cc3cc(CO)oc23)c1,39.8µM*
Cn1c(Oc2ccccc2Cl)c(C#N)c(=O)n(C)c1=O,i
c1cnn(-c2ccc(-c3nc(C4CCOC4)no3)cc2)c1 (stereo not given),31.6µM*
CC[N+](C)(CC)CCCOC(=O)C1(c2ccccc2)CCCC1,i
N#Cc1nc(-c2cccs2)oc1NCCN1CCCCC1,i
O=C(C1CCOCC1)N1CCc2nc(OCC3CC3)ccc2C1,i
O=C(Nc1ccc(Cl)cc1)N1Cc2[nH]cnc2C[C@H]1c1nc(-c2ccc(F)c(Cl)c2)no1,i
Cc1ccccc1-n1nc(C)c(CCC(=O)NCC(C)C)c1Oc1cccc(F)c1,22.4µM*
COc1ccc([C@H]2C[C@@H](O)[C@@H](O)[C@@H]2NCc2ccc(OC)nc2)cc1,i
COc1ccccc1OCCNC(=O)c1cn2ccnc(-c3ccccc3)c2n1,i
COc1ccc(-c2cccc(CCOc3cnc4c(ccn4CC(=O)O)c3)c2)c(C)c1,39.8µM*
Cc1ccc(C)c(-c2ccc(C(=O)NCCCn3ccnc3C(C)C)cn2)c1,i
SMILES,KDM5B inhibitor
Cc1ccc(NC(=O)Nc2ccccc2)c(=O)n1CC(=O)N1CCN(c2ccccc2)CC1,28.2µM*
COc1ccc2cc(CNC(=O)CNC(=O)c3ccccc3)ccc2c1,i
Cc1ccc(CNCc2ccccc2C(F)(F)F)cc1,i
O=C(c1ccc(-c2ccccc2)cc1)C(O)c1ccc(-c2ccccc2)cc1 (stereo not given),i
CCn1c(N2CCC(C(=O)Nc3ccc(C(C)C)cc3)CC2)cc(=O)n(C)c1=O,i
CCOC(=O)C(NC=C(C#N)C#N)C(=O)OCC,i
N#Cc1ccc(OCCOC(=O)c2ccccc2F)cc1,i
CCc1ccc(CNC(=O)c2c(C)oc3ncnc(N4CCCCC4)c23)cc1,i
COCC(=O)NC1CCC12CCN(Cc1ccc(F)cc1F)CC2 (stereo not given),i
CC(C)(CC(=O)O)CC(=O)N1Cc2[nH]cnc2C[C@H]1c1nc(-c2ccc3ccccc3c2)no1,i
CCCCN(CC)CC(=O)Nc1cccc2ncccc12,i
CC(C)NC(=O)[C@@H]1C[C@@H](NC(=O)c2ccon2)CN1Cc1cccnc1N,i
Cn1ncc(C(=O)NCc2ccccc2)c1-n1cccc1,i
O=C(NCc1ccc(F)cc1)c1nc(-c2ccsc2)c2ccccn12,25.1µM*
COc1ccc2cc(C3CN(Cc4nc(C(N)=O)no4)CCO3)ccc2c1 (stereo not given),17.8µM*
O=C(c1cc2c(s1)CCCCC2)N1CCN(c2nccs2)CC1,i
CN(C)CCNC(=O)CCC[C@@H]1[C@H]2CCCN3CCC[C@@H](CN1C)[C@@H]23,i
CCOc1ccc(C(=O)NC2CCN(c3cc(-c4ccc(F)cc4)[nH]n3)CC2)cc1OCC,i
CN(C)c1ccc(CN2Cc3[nH]cnc3C[C@H]2c2nc(-c3ccccc3)no2)cc1,i
O=C(NCCc1ccc(Cl)cc1)c1nc(-c2ccc(Cl)cc2)c2ccccn12,25.1µM*
N=C(N)c1cc(I)cc([N+](=O)[O-])c1,i
CC(Oc1ccc(C(C)(C)C)cc1)C(=O)Nc1cccc2cccnc12 (stereo not given),i
Cn1cc(-c2cnc3[nH]cc(CC(=O)NCc4cccc(F)c4)c3c2)cn1,31.6µM*
COc1ccc(C(=O)NCc2nnc3ccc(-c4ccc(C)c(C)c4)nn23)cc1,20µM*
COc1cc(F)ccc1-c1cnc2n[nH]c(-c3sccc3C)c2n1,i
SMILES,KDM5B inhibitor
CCC(CO)Nc1ncnc2c1CN(C1CCCNCC1)C(=O)CN2C (stereo not given),i
Cc1ccc(-c2ccc3nnc(CNC(=O)c4c(F)cccc4F)n3n2)cc1,25.1µM*
COc1ccc2cc(CN(C)C(=O)C3CCN(S(=O)(=O)c4cc(F)ccc4F)CC3)ccc2c1,i
Cc1cc(C)cc(-n2ccnc(NCc3ccc(F)cc3)c2=O)c1,i
Cc1ccc(C(=O)NCCN2CCCC2)cc1,i
Cc1onc(-c2ccccc2Cl)c1-c1nc(C2CCOC2)no1 (stereo not given),i
COc1ccc(CCC(=O)N[C@@H]2CN(c3ccncn3)C[C@H]2CN(C)C)cc1,i
CC(NC(=O)c1n[nH]c(=O)c2ccccc12)c1ccc(F)cc1 (stereo not given),i
Cc1ncc2n1C(=O)N(C1CCN(Cc3ccnn3C)CC1)C2,i
Cc1ccccc1N1Cc2c(ncnc2N2CCOCC2)N(C)CC1=O,i
CCCCc1ccc(NC(=S)NNC=O)cc1,i
Cc1c(CN2CCCC(C(=O)Nc3cccc(-c4cc5ccccc5[nH]4)c3)C2)cnn1C (stereo not given),28.2µM*
Cn1cc(CN2CCNc3cc(Nc4ccccc4)ncc3C2)cn1,i
Cc1ccc2oc(C(=O)Nc3ccc(F)cc3)cc(=O)c2c1,i
Cc1nc2ncccn2c1C(=O)N1CCC2(CCCN(C)C2=O)C1 (stereo not given),28.2µM*
O=S(=O)(N[C@H]1CO[C@H]2[C@@H]1OC[C@@H]2n1nnnc1Oc1ccc(-n2cncn2)cc1)c1cccs1,17.8µM*
N#Cc1cccc(C(=O)Oc2ccccc2C(F)(F)F)c1,i
COc1ccc(-c2nnc3ccc(NC4CCCCC4)nn23)nc1,31.6µM*
CN(C(=O)Cn1cc(C#N)c2ccccc21)C1CCCCC1,i
Cc1ccc(CN2CCC(CNC(=O)Nc3ccc(Cl)cc3)C2)cc1 (stereo not given),i
COCC(=O)N(C1CCOCC1)C1CCN(C(=O)c2cc(F)ccc2F)CC1,i
CS(=O)(=O)CC(O)c1cc2n(n1)CCN(Cc1ccc(Cl)s1)C2 (stereo not given),i
O=C(Nc1ccccc1F)C1c2ccccc2C(=O)N(Cc2ccccc2)C12CCCC2 (stereo not given),i
Cc1noc(-c2cccc(F)c2)c1C(=O)NCc1cccc2ccccc12,i
CC(=O)Nc1ccc(S(=O)(=O)N[C@H]2CO[C@H]3[C@@H]2OC[C@@H]3n2nnnc2Oc2ccc(-n3cncn3)cc2)cc1,i
O=C(NCc1cccnc1)c1cccc2ccccc12,i
Nc1ncccc1CN1CCC2(CC1)COCCN2C(=O)OCc1ccccc1,i
CCCOc1ccc(-c2csc(-c3ccc(Cl)cc3)n2)cc1,i
COc1ccc(-c2nc3c(c(=O)[nH]2)CCN(C(=O)Nc2ccc4c(c2)CCC4)C3)cc1,i
